Compound activity from PubChem BioAssay.
Shown is part of a subset that was picked to be rich in hits.
CBX7 inh = inhibitors of human CBX7 binding to H3K27me3 peptide. O95931. AlphaScreen His6-CBX7 / biotin-H3K27me3 peptide binding; stronger effect = lower value. normalised signal (fraction of DMSO) (concentration not given with the values). hit rate 1.1% among 66,000. AID 1224903; in the data active means normalised signal below about 0.5
Target sequence (O95931 whole entry, looked up): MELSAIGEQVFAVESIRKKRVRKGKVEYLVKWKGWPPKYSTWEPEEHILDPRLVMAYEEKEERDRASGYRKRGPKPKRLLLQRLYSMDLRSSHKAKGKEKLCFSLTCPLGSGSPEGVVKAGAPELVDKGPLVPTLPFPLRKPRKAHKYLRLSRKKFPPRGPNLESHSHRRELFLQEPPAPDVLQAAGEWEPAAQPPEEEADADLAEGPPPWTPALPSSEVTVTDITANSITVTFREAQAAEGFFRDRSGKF
An asterisk follows results filed as active; ! = repeats disagree.

Screening COc1cc(Cl)c(C)cc1NC(=O)CCc1c(C)nc2cc(-c3ccccc3OC)nn2c1C returned CBX7 inh 0.94.
CCC(C)NC(=O)c1cc2sc(Cl)cc2n1CC (stereo unspecified) was read as CBX7 inh 1.
C=CCN(c1ccccc1)C(C(=O)NC1CCCC1)c1ccc(C)cc1 (stereo unspecified) was read as CBX7 inh 0.87.
`Cc1nc2c(-c3ccccc3)c(C)nn2c(C)c1CCC(=O)Nc1ccc(CN2CCCC2)cc1` gave CBX7 inh 1.3.
For CCOC(=O)N1CCN(C(=O)c2ccc(CNc3c(NC4CCCC4)c(=O)c3=O)cc2)CC1 the results were CBX7 inh 0.96.
`COc1ccccc1CNC(=O)c1ccc2c(c1)NC(=O)C1CCCN21` (stereo unspecified) gave CBX7 inh 0.91.
For COc1ccc(NC(=O)[C@H](CCS(C)(=O)=O)N2Cc3ccccc3C2=O)cc1OC the results were CBX7 inh 1.
`Fc1ccc(/C=C/c2ccc3cccc(OCc4ccccc4)c3n2)cc1` gave CBX7 inh 1.3.
CCOC(=O)c1cnc2cc(Cl)c(OC)cc2c1Nc1ccc(C)c(F)c1 was read as CBX7 inh 0.92.
For Cc1ccc(S(=O)(=O)Nc2ccccc2CNc2cccc3cccnc23)cc1 the results were CBX7 inh 0.92.
`Cc1cccc(Nc2nc3ccccc3nc2-n2nc(C)cc2C)c1` gave CBX7 inh 2.6.
Screening Cc1ccc(-c2nc3cnccn3c2NC2CCCC2)cc1 returned CBX7 inh 1.2.
Screening CCCCNC(=O)CN1C(=O)COc2ccc(C(C)(C)C)cc21 returned CBX7 inh 0.93.
For O=S(=O)(c1ccccc1)N1CCN(c2ccc3nnc(-c4ccccc4)n3n2)CC1 the results were CBX7 inh 0.1*.
Cc1c(Cl)cccc1NC(=O)c1oc2ccc(S(=O)(=O)N3CCCCC3)cc2c1C was read as CBX7 inh 1.
Cc1sc2nc(Cc3ccccc3)nc(Nc3ccccc3F)c2c1C was read as CBX7 inh 1.1.
Screening CCCCN(C)S(=O)(=O)c1ccc(C(=O)Nc2nnc(C3CC3)o2)cc1 returned CBX7 inh 0.034*.
`N#Cc1nc(COc2ccc(Cl)cc2)oc1N1CCCCC1` gave CBX7 inh 0.76.
Screening Cc1ccc(Nc2c(-c3ccc(N4CCOCC4)cc3)nc3sccn23)cc1C returned CBX7 inh 0.49*.
`O=C(CSc1nnc(CNC(=O)c2c(F)cccc2Cl)o1)Nc1ccccc1` gave CBX7 inh 0.91.
For COc1ccc(OC)c(-c2nc3ccccc3nc2-c2ccccc2)c1 the results were CBX7 inh 1.2.
For CC(NC(=O)c1ccc2c(c1)N(Cc1cccc(Cl)c1)C(=O)CS2)c1ccccc1 (stereo unspecified) the results were CBX7 inh 0.99.
For O=C(CCCN1C(=O)c2cccnc2C1=O)Nc1ccc(Cl)c(C(F)(F)F)c1 the results were CBX7 inh 0.72.
For CCn1c(CCNC(=O)c2cccc(C)c2)nc2ccccc21 the results were CBX7 inh 0.8.
O=C(NCCc1ccccc1)c1ccc2c(c1)N(Cc1ccc(Cl)cc1)C(=O)c1ccccc1S2=O (stereo unspecified) was read as CBX7 inh 1.1.
Screening CCOC(=O)c1[nH]cnc1C(=O)Nc1ccccc1 returned CBX7 inh 1.
Screening COc1ccc(OCCOCCn2c(-c3ccc(Cl)cc3)nc3ccccc3c2=O)cc1 returned CBX7 inh 1.2.
Screening COc1cccc(-c2nc(-c3ccccc3)c(-c3cccs3)[nH]2)c1OC returned CBX7 inh 0.43*.
`Cc1cccc2nc(-c3ccsc3)c(Nc3ccc4c(c3)OCO4)n12` gave CBX7 inh 0.78.
Screening CCOC(=O)N1CCC(Nc2c(NCc3ccccc3Cl)c(=O)c2=O)CC1 returned CBX7 inh 1.1.
`COc1ccc(-n2c3c(cc(C(=O)Nc4cccc(C#N)c4)c2=O)C(=O)CCC3)cc1` gave CBX7 inh 0.96.
`CCn1c(C(=O)N2CCCC(C(=O)NC3CCCC(C)C3C)C2)cc2sccc21` (stereo unspecified) gave CBX7 inh 0.72.
For CN1CCN(c2nc3ccccc3nc2NS(=O)(=O)c2ccc(Br)cc2)CC1 the results were CBX7 inh 0.83.
CCCNC(=O)C1CCN(Cc2nc(-c3ccc(Cl)cc3)oc2C)CC1 was read as CBX7 inh 1.1.
`COc1ccc(-c2n[nH]c(C)c2-c2ccc3c(c2)OCCCO3)c(O)c1` gave CBX7 inh 0.45*.
CCOC(=O)c1cnc2ccc(OC)cc2c1Nc1ccc(C)c(C)c1 was read as CBX7 inh 1.1.
For CCOC(=O)c1cnc2ccc(C)cc2c1Nc1ccc(N(C)C)cc1 the results were CBX7 inh 0.38*.
Screening COc1ccc(Nc2nc(-c3cccs3)cs2)cc1 returned CBX7 inh 0.75.
Screening CC(=O)Nc1ccc(Oc2nnc(-c3ccc(Cl)cc3)c3ccccc23)cc1 returned CBX7 inh 0.86.
Screening Cc1ccc(Nc2nc(-c3ccc(I)cc3)cs2)cc1C returned CBX7 inh 0.78.
`COc1ccc(-c2nc(-c3ccccc3)c(-c3ccc(Sc4ccccc4)cc3)[nH]2)cc1OC` gave CBX7 inh 0.73.
O=C(Nc1ccc(N2CCCC2=O)cc1)c1ncn[nH]1 was read as CBX7 inh 0.0091*.
`CC(=O)Nc1ccc(S(=O)(=O)Nc2ccc(S(=O)(=O)Nc3nccc(C)n3)cc2)cc1` gave CBX7 inh 1.
O=C(Nc1sc2c(c1C(=O)N1CCOCC1)CCCC2)c1ccccc1 was read as CBX7 inh 1.
For CCc1ccc(N2CC(c3nc4ccccc4n3CCC(C)C)CC2=O)cc1 (stereo unspecified) the results were CBX7 inh 0.86.
For CNCC(=O)Nc1c2c(nc3c1CCC3)CCCC2 the results were CBX7 inh 0.49*.
`O=C(NCc1ccccc1)c1ccc2c(c1)N(Cc1ccccc1)C(=O)CS2` gave CBX7 inh 0.86.
`O=C(NCCCn1ccnc1)C(=O)NCCc1ccccc1` gave CBX7 inh 1.2.
CCn1cnc2cc(NCc3ccncc3)ccc21 was read as CBX7 inh 0.96.
`COc1ccc(-c2csc(Nc3ccc(C)c(Cl)c3)n2)cc1F` gave CBX7 inh 0.39*!.
Cc1c(NC(=O)c2cc3ccccc3o2)cccc1-c1nc2cc(Cl)ccc2o1 was read as CBX7 inh 1.
For O=C1Nc2ccccc2SC(c2ccccc2)C1O (stereo unspecified) the results were CBX7 inh 0.19*.
COc1ccc(C2c3c(-c4ccccc4)n[nH]c3C(=O)N2c2ccccc2)cc1 (stereo unspecified) was read as CBX7 inh 0.38*.
Screening COc1ccc(NC(=O)[C@H](Cc2ccccc2)N2Cc3ccccc3C2=O)cc1Cl returned CBX7 inh 0.31*.
Screening CCOc1cc([N+](=O)[O-])cc2c1C(=O)Nc1ccccc1O2 returned CBX7 inh 0.88.
CN1CCN(C(=O)CN2C(=O)COc3ccc(S(=O)(=O)N4CCCC4)cc32)CC1 was read as CBX7 inh 0.99.
For COc1ccc(C(=O)Nc2nnc(-c3cccc(C)c3)o2)cc1OC the results were CBX7 inh 0.018*.
Screening CCC(C)NC(=O)c1ccc2c(c1)N=C(C)c1ccccc1S2 (stereo unspecified) returned CBX7 inh 1.1.
`O=C(c1n[nH]c(=O)c2ccccc12)N1CCN(c2ccccn2)CC1` gave CBX7 inh 1.1.
Screening Cc1nc2ccccn2c1-c1csc(Nc2ccc(Cl)cc2)n1 returned CBX7 inh 0.95.
Screening CCc1ccc2[nH]cc(S(=O)(=O)c3ccccc3)c(=O)c2c1 returned CBX7 inh 1.1.
